Measured values as given in ChEMBL document CHEMBL4513216, “Probing the Open Global Health Chemical Diversity Library for Multistage-Active Starting Points for Next-Generation Antimalarials” (ACS Infect Dis, 2020).
Out of some 69,000 compounds screened, about 8,600 (12%) showed an effect of 50% or more. The sample holds strong results, similar compounds and a random draw of the others, so the mix is not that of the screen.

Test system: Plasmodium berghei
Experiment: Screen against P. berghei liver stage (PbLuc), transformed with Luciferase, at 10uM
Format: functional, HepG2
Conditions: tested at 10 uM

Going from COC(=O)c1ccc(CN2CCC(c3n[nH]c(C)n3)CC2)s1 to CNC(=O)C1CCN(c2nc3nc[nH]c(=O)c3s2)CC1, the INHIBITION rises from 16.3% to 24.7%.

Compared with O=C(NCCc1noc(C2CCCC2)n1)c1cn2ccsc2n1, Cc1noc(C2CCN(C(=O)CCCNc3ncccn3)CC2)n1 is lower in INHIBITION: 47.2% for the first, 18.4% for the second.

First: Cc1nc(C2CCN(C(C)C)CC2)sc1Br
Second: CC(C)NC(=O)C1CCN(c2nc3nc[nH]c(=O)c3s2)CC1
The INHIBITION of the first is higher: 30.4% for the first, 4.35% for the second.

Going from CCN1CCCC(C)(C(=O)NCc2nccn2Cc2ccccc2)C1 (stereo unspecified) to CCN1CCCC(C)(C(=O)NCc2nncn2CCc2ccccc2)C1 (stereo unspecified), the INHIBITION rises from 47.2% to 57%.

First: CCn1cnnc1CNC(=O)N1CCN(CCc2ccccc2)CC1
Second: COCCN1CCCN(C(=O)NC(C)Cn2cccn2)CC1 (stereo unspecified)
The INHIBITION of the first is lower: 23.4% for the first, 42.6% for the second.

Compared with Cc1cc(C)c2ncc(C#N)c(NC3CCN(CC(N)=O)CC3)c2c1, Cc1cnn(CC2CCCCN2C(=O)c2ccc(NC3CC3)nc2)c1 (stereo unspecified) is higher in INHIBITION: -5.705% for the first, 42.45% for the second.

Compared with O=S(=O)(N1CCN(CC2CC2)CC1)N1CCCC1c1ccco1 (stereo unspecified), COC1CCN(S(=O)(=O)N2CCCC2c2ccco2)CC1 (stereo unspecified) is higher in INHIBITION: 31.9% for the first, 49% for the second.

First: O=S(=O)(N1CCC(n2cccc2)CC1)N1CCCC1c1ccco1 (stereo unspecified)
Second: CC(C)CN1CC[C@@H]2[C@@H]1CCN2S(=O)(=O)c1cccs1
The INHIBITION of the first is higher: 66.1% for the first, 1.34% for the second.

First: CC(C)CN1CCN(S(=O)(=O)c2cn(C)cn2)Cc2cccnc21
Second: CC(C)CS(=O)(=O)N1CCC2(CC1)CCn1c(-c3cnn(C)c3)cnc12
The INHIBITION of the first is higher: 48.7% for the first, 5.41% for the second.

Compared with COCCC(=O)N1CCCC1c1csc(Nc2ncccn2)n1 (stereo unspecified), O=C(c1cnccn1)N1CC[C@H]2[C@@H]1CCC(=O)N2c1cccnc1 is lower in INHIBITION: 36.7% for the first, 22.9% for the second.

Compared with O=C(NC1CC1)C1CCN(c2nc3nc[nH]c(=O)c3s2)CC1, O=C(NC1CCC1)c1cccc(S(=O)(=O)NCc2nc(C3CC3)no2)c1 is lower in INHIBITION: 50.2% for the first, -9.2% for the second.

Going from CCN(CC)S(=O)(=O)N(Cc1cccc(C)c1)Cc1ccccn1 to CCN(CC)S(=O)(=O)N(Cc1ccccn1)Cc1ccccc1C, the INHIBITION rises from 9.63% to 61.3%.

Going from Cc1ccccc1CCCN(Cc1ccccn1)S(C)(=O)=O to CCN(CCCc1ccccc1C)S(C)(=O)=O, the INHIBITION falls from 51% to 14.1%.

Going from Cc1ccccc1CCCN(C)S(C)(=O)=O to CCN(Cc1ccccc1C)S(C)(=O)=O, the INHIBITION falls from 24.2% to 5.15%.

First: Fc1cnc(N2CCCn3c(nnc3Cn3ccnc3)C2)nc1
Second: O=C1CC[C@H]2[C@H](CCN2c2ncc(F)cn2)N1c1ccccc1
The INHIBITION of the first is lower: -68% for the first, 49.4% for the second.

Going from CCC(CC)c1nnc(NC(=O)NC(C)Cn2cccn2)s1 (stereo unspecified) to CCn1ccc(NS(=O)(=O)c2cccc(CSC)c2)n1, the INHIBITION falls from 27.4% to -3.83%.

Compared with Cc1nc(CN(C)C2CCN(Cc3cccc4c3OCCO4)C2)no1 (stereo unspecified), CN(C)C(=O)N[C@H]1CN(Cc2ccc3c(c2)OCO3)[C@@H]2CCCO[C@H]12 is lower in INHIBITION: 29.4% for the first, 27.2% for the second.

Compared with Cn1cc(N2C(=O)CC[C@@H]3[C@H]2CCN3Cc2nccs2)cn1, Cc1nc(CN2CC[C@H]3[C@@H]2CCC(=O)N3c2cnn(C)c2)cs1 is lower in INHIBITION: 22.4% for the first, -20.1% for the second.

Compared with Cc1cnc(N2CC[C@H]3[C@@H]2CCC(=O)N3c2ccccc2)nc1, O=C1CC[C@H]2[C@H](CCN2c2ncccn2)N1c1ccccc1 is higher in INHIBITION: 2.7% for the first, 55.4% for the second.

Going from O=C(c1cscn1)N1CC[C@H]2[C@@H]1CCC(=O)N2c1ccccc1 to O=C(c1cccs1)N1CC[C@@H]2[C@H]1CCC(=O)N2c1ccccc1, the INHIBITION falls from 55.5% to 40.3%.

Going from Cn1cc(N2C(=O)CC[C@@H]3[C@H]2CCN3C(=O)c2cscn2)cn1 to CNc1cc(C2CN(C(=O)c3cscn3)CCO2)nc(C)n1 (stereo unspecified), the INHIBITION falls from 52% to 26.7%.

First: Cc1noc(C(C)C)c1C(=O)NCc1ccc(N(C)C)c(F)c1
Second: COc1cc(CNCc2c(C)nn(C)c2N(C)C)ccc1C
The INHIBITION of the first is lower: 29.2% for the first, 30.8% for the second.

Compared with COc1cc(CSc2nnc(N)n2C2CC2)ccc1SC, COc1ccc(F)cc1CSCC(=O)N(C)CCC#N is higher in INHIBITION: 0.348% for the first, 13.6% for the second.

First: CN(C)Cc1noc2c1CN(C(=O)c1ccncc1)CC2
Second: Cc1ccoc1C(=O)N1Cc2c(Cn3ccnc3)nn(C)c2C1
The INHIBITION of the first is higher: 39.4% for the first, 39.2% for the second.

Compared with O=S1(=O)[C@@H](c2ccccc2)[C@H](CO)CN1C1CC1, O=C(CCO)N1C[C@H]2CN(c3ccccc3)C(=O)[C@H]2C1 is lower in INHIBITION: -1.99% for the first, -73.8% for the second.

Going from Cc1ccc(C2(O)CCN(C(=O)c3sccc3S(N)(=O)=O)CC2)nc1 to CCN1CC2(CCN(C(=O)c3nc4cc(C)ccn4c3F)CC2)CC1=O, the INHIBITION rises from -11.3% to 7.65%.

Going from CCOc1cc(CNC(=O)C(C#N)c2nc(C)cs2)ccc1OC(F)F (stereo unspecified) to CCOc1cc(CNC(=O)NC2CC=CC2)ccc1OC(F)F, the INHIBITION falls from 42.8% to 23.9%.

Going from COc1ccc(CN(CCC#N)CCN2CCOCC2)cc1OC to CCOc1ccc(CN(CCC#N)CCN2CCOCC2)cc1OC, the INHIBITION rises from 43.4% to 55.4%.

First: CCOc1cc(CN(C)CC(=O)O)ccc1OC(F)F
Second: CCOc1cc(CN(C)CCCO)ccc1OC(F)F
The INHIBITION of the first is lower: 21% for the first, 31.4% for the second.

First: COc1ccc(CN(CCC#N)CCN2CCOCC2)c(OC)c1
Second: COc1ccc(F)cc1CSCC(=O)N(CCC#N)CCC#N
The INHIBITION of the first is higher: 31.9% for the first, -28.8% for the second.

Going from CCOc1cc(CN(C)Cc2ccccc2)ccc1OC(F)F to CCOc1cc(CN(C)CCC#N)ccc1OC(F)F, the INHIBITION falls from 68.8% to 64.1%.

Compared with CCOc1cc(CN(C)CC(C)(C)O)ccc1OC(F)F, CCOc1cc(CN(C)CCOC)ccc1OC(F)F is higher in INHIBITION: -2.13% for the first, 43.5% for the second.

First: CCOc1cc(CN(C)CCCC#N)ccc1OC(F)F
Second: CCOc1cc(CN(C)CCC(=O)OC)ccc1OC(F)F
The INHIBITION of the first is higher: 75.2% for the first, 54.5% for the second.

Compared with CCNC(=O)NC(=O)CNC1(c2noc(C)n2)CCCC1, NC(=O)CC1CCCN(C(=O)NCC2(c3cccs3)CCCC2)C1 (stereo unspecified) is lower in INHIBITION: 43.8% for the first, -9.51% for the second.

Compared with COCCNC(=O)C(C)N1CCN(C)CC1 (stereo unspecified), COCCn1c(=O)n(C)c(=O)c2ccc(C3CCC(CN)CC3)nc21 (stereo unspecified) is higher in INHIBITION: 4.41% for the first, 36.1% for the second.

First: CCN(CC)CCN(C)Cc1cn(C)nc1-c1ccc2c(c1)OCCO2
Second: Cc1nn(C)c(N(C)C)c1CNCc1cccc(CN(C)C)c1
The INHIBITION of the first is higher: 39.4% for the first, -72.2% for the second.

Compared with COc1ccccc1-n1nc(-c2ccco2)n(CC(N)=O)c1=O, COc1cccc(CNCc2c(C)nn(C)c2N(C)C)c1 is higher in INHIBITION: 30.9% for the first, 38.95% for the second.

Going from O=C1COC2(COCCN(Cc3ccsc3)C2)CN1c1ccc(F)cc1 (stereo unspecified) to Cc1ccc(N2CCCC(NCc3nnc4n3CCCC4)C2=O)cc1 (stereo unspecified), the INHIBITION falls from 13.1% to -76.95%.

Compared with O=C1CCC(c2ccc(Cl)cc2)=NN1CN1CCCCCC1, O=C1CCSCC(C(=O)N2CCCCC2)N1 (stereo unspecified) is higher in INHIBITION: -52.7% for the first, -18.3% for the second.

First: CC(C)C(=O)N1CC[C@@H]2[C@H](CC1)N(Cc1cccnc1)CCS2(=O)=O
Second: O=C(NC1CCCC1)N1CCC2(CC1)CC(Oc1cccnc1)CO2 (stereo unspecified)
The INHIBITION of the first is lower: -20.1% for the first, 9.63% for the second.

First: CCOCCC(=O)N1CCCC(CO)(CC2CC2)C1 (stereo unspecified)
Second: O=C1CCSCC(C(=O)N2CCCC2)N1 (stereo unspecified)
The INHIBITION of the first is lower: 33% for the first, 38.5% for the second.

Compared with O=C(O)c1nnn(-c2cccc(C(F)(F)F)c2)c1C1CC1, CC(C)CC(=O)N(C)Cc1nc(C(F)(F)F)cs1 is higher in INHIBITION: 12.9% for the first, 62.9% for the second.

Compared with Cn1cc(-c2cnc3n2CCC32CCN(S(=O)(=O)C3CC3)CC2)cn1, Cn1cc(-c2cnc3n2CCC32CCN(S(C)(=O)=O)CC2)cn1 is lower in INHIBITION: 63.1% for the first, -26.1% for the second.

First: CCCS(=O)(=O)N1CCC2(CC1)CCn1c(-c3cnn(C)c3)cnc12
Second: CCS(=O)(=O)N1CCC2(CC1)CCn1c(-c3cnn(C)c3)cnc12
The INHIBITION of the first is higher: 85.4% for the first, -65.4% for the second.

Compared with Cn1cc(N2CCC3(CCN(S(=O)(=O)C4CC4)C3)C2=O)cn1 (stereo unspecified), CS(=O)(=O)N1CCN(C(=O)C2CSCCC(=O)N2)CC1 (stereo unspecified) is higher in INHIBITION: 15.1% for the first, 60% for the second.

Compared with Cc1c(-c2cc(-c3cnn(C)c3C)n(CC(=O)NC3CC3)n2)cnn1C, Cc1nc(N2CCN(C(=O)C3CCCC3)CC2)c2c(n1)c(C)nn2C is lower in INHIBITION: 45.4% for the first, 35.8% for the second.

First: CC(C)N(C)CC(=O)N(C)Cc1nc(C(F)(F)F)cs1
Second: CCOCC(=O)N(C)Cc1nc(C(F)(F)F)cs1
The INHIBITION of the first is higher: 22.7% for the first, 9.52% for the second.

First: CNC(=O)[C@H]1C[C@@H]2CN(C(=O)c3occc3C)C[C@@H]2N1S(C)(=O)=O
Second: O=C(c1ccc(S(=O)(=O)NCc2ccon2)cc1)N1CCNCC1
The INHIBITION of the first is lower: -0.371% for the first, 41.3% for the second.

Compared with Cc1nn(C)c(N(C)C)c1CNCC(O)COc1ccc(F)cc1 (stereo unspecified), Cc1nn(C)c(N(C)C)c1CNCC(O)COc1cccc(F)c1 (stereo unspecified) is higher in INHIBITION: 0% for the first, 83.2% for the second.

Going from COc1cccc(CNCc2c(C(C)C)nn(C)c2N(C)C)c1 to COCc1cccc(CNCc2c(C(C)C)nn(C)c2N(C)C)c1, the INHIBITION rises from 12.22% to 50.8%.

First: Cc1nn(C)c(N(C)C)c1CNCc1cccc(Cl)c1
Second: Cc1nn(C)c(N(C)C)c1CNCc1cccc(Br)c1
The INHIBITION of the first is higher: 68.1% for the first, -22.1% for the second.

Compared with COc1ccc2cc(CNCc3c(C)nn(C)c3N(C)C)ccc2c1, COCc1cccc(CNCc2c(C)nn(C)c2N(C)C)c1 is lower in INHIBITION: 53% for the first, 44.3% for the second.

Compared with Cc1cccc(OCC(O)CNCc2c(C)nn(C)c2N(C)C)c1 (stereo unspecified), COCCN1C(=O)CCC12CCC(NCc1ccc(OC)cc1)CC2 (stereo unspecified) is higher in INHIBITION: -45.2% for the first, 15.3% for the second.
